According to paper PMC5540273 (PLoS ONE, 2017):

Experiments:
PIP5K2C = tested on: T1, PIP5K2C
T1 construct: gene PIP4K2C

PIK4CB = tested on: T2, PIK4CB
T2 construct: gene PI4KB

PRKR = tested on: T3, PRKR
T3 construct: gene EIF2AK2
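Also: kd values determined as follow-up on hits from a single-replicate KINOMEscan panel screen.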

Nc1nc(-c2ccccc2F)c(-c2ccnc3ccccc23)s1 [GW560459]
Kd (RIPK2): > 10000 nM

CCC(=O)c1c(-c2ccccc2)c2cc(Cl)ccc2c(=O)n1Cc1cc(S(C)(=O)=O)n(CC(N)=O)n1
Kd (PRKCH): > 10000 nM

COc1cccc(C2=C(Nc3cccc(C(=O)O)c3)C(=O)NC2=O)c1 [SB-390770]
Kd (PRKCI): > 10000 nM

Cc1ccccc1COc1cc(-n2cnc3cc(Cl)ccc32)sc1C(N)=O [GW813349]
Kd (PLK1): 19 nM
Kd (PLK2): 68 nM
Kd (PLK3): 99 nM

C[C@@H]1CC[C@H](C(=O)NC2CCCCC2)CN1c1cc(-c2ccc3c(N)n[nH]c3c2)nc(N)n1 [GSK2291363]
Kd (PIP5K1A): 440 nM
Kd (PRKX): 460 nM
Kd (RIOK1): 210 nM
Kd (RIOK3): 150 nM

COc1cc2ncn(-c3cc(OCc4ccncc4Br)c(C(N)=O)s3)c2cc1OC [GW854278]
Kd (PIP5K1C): 610 nM
Kd (PIP5K2C): 330 nM
Kd (PLK1): 1.1 nM
Kd (PLK2): 1.4 nM
Kd (PLK3): 9.4 nM

Cc1cccc(-c2nc(Nc3ccc4c(cnn4C)c3)c3ccccc3n2)n1 [GW876731]
Kd (PIKFYVE): 380 nM
Kd (PRKD1): 7.2 nM
Kd (PRKD2): 12 nM
Kd (PRKD3): 13 nM

Cc1cc(Nc2nc(-c3cccc(C)n3)nc3ccccc23)ccn1 [GW872411]
Kd (PRKD1): 6.1 nM
Kd (PRKD2): 9.4 nM

COc1ccc(-c2cc3c(C)nc(N)nc3n([C@H]3CC[C@H](O)CC3)c2=O)cn1
Kd (PIK3CG): 0.32 nM
Kd (PIK4CB): 25 nM

COc1cc(Nc2nccc(N3CCC(NC(=O)C4COc5ccccc5O4)C3)n2)cc(OC)c1OC (stereo not drawn) [GSK1379761]
Kd (PIP5K2C): 670 nM

COc1ccc(-c2cc3c(C)nc(N)nc3n([C@H]3CC[C@H](OCCO)CC3)c2=O)cn1
Kd (PIK4CB): 46 nM

COc1cc2ncn(-c3cc(OCc4ccc(S(C)(=O)=O)cc4)c(C(N)=O)s3)c2cc1OC [GW869979]
Kd (PLK1): 14 nM
Kd (PLK2): 5.9 nM
Kd (PLK3): 100 nM

CCS(=O)c1ccc(-c2coc3ccc(-c4nnc(C)o4)cc23)cc1 (stereo not drawn)
Kd (PIP5K2C): 85 nM

FC(F)(F)c1ccc(-c2ncn(CCCN3CCOCC3)c2-c2ccncc2)cc1 [SB-217780]
Kd (PRKCD): > 10000 nM

COc1cc2ncn(-c3cc(OCCCc4ccccc4)c(C(N)=O)s3)c2cc1OC [GSK205189]
Kd (PLK2): 34 nM
Kd (PLK3): 120 nM

Cc1ccc(Oc2ccc(Nc3ncnc4cc[nH]c34)cc2C)cn1
Kd (RIOK1): > 10000 nM

COc1ccc(Nc2nccc(N3CCC(NS(=O)(=O)c4ccc(NC(C)=O)cc4)C3)n2)cc1 (stereo not drawn) [GSK1379729]
Kd (RIPK2): > 10000 nM

COc1cc2ncn(-c3cc(OCc4ccncc4)c(C(N)=O)s3)c2cc1OC [GSK336313]
Kd (PLK1): 110 nM
Kd (PLK2): 41 nM

Nc1ncnc2c1ncn2-c1cccc(F)c1 [SKF-97560]
Kd (RIPK2): > 10000 nM

O=C1NC(=O)C(c2ccccc2)=C1Nc1cccc(O)c1 [SB-390534]
Kd (PRKR): > 10000 nM

COc1cc2nccc(Nc3cccc(Oc4ccccc4)c3)c2cc1OC.Cl [GW284543]
Kd (RIPK2): 440 nM
